Only some compounds are listed: those with a hit (about 0.85% of all), similar ones and a draw of the others.
TDP1 block – TDP1 (human) enzyme inhibition; recombinant TDP1, AlphaScreen DNA substrate cleavage; Potency, µM (titrated, usually from 130 µM), usual class: inhibitors; hit rate 0.28% among 350,000; AID 485290; further: nearly all actives have a fitted effect of over 40% in size
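Here, a 5' biotin and 3' phosphotyrosine-FITC DNA oligonucleotide reports Tdp1 activity: intact substrate bridges AlphaScreen beads, while cleavage leaves a 3' phosphate and drops signal. All incubations at room temperature.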
PGK inhibitor – blocks T. brucei phosphoglycerate kinase; PGK/GAPDH coupled, Kinase-Glo luminescence, 60 min; Potency, µM (series often up to 57.5 µM), usual class: inhibitors; hit rate 0.043% among 380,000; further: nearly all actives have a fitted effect of over 60% in size
Target sequence (P07378 whole entry, looked up): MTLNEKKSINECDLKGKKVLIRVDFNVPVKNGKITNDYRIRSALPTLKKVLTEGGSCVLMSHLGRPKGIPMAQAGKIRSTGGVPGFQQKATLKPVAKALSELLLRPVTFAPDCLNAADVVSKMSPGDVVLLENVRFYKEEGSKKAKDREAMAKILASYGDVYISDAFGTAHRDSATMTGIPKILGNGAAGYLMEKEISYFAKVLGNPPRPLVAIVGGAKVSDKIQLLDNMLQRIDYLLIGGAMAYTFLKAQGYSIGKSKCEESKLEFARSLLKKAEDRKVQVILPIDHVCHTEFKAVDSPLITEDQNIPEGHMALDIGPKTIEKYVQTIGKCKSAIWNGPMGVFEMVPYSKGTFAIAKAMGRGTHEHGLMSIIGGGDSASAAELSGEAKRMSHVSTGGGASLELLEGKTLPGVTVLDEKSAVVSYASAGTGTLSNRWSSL
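Recombinant glycosomal PGK reaction used 1,3-bisphosphoglycerate generated in-well by GAPDH (100nM final) in 100mM TEA pH 7.6, 5mM MgCl2, 0.01% Tween-20. After 60 minutes at room temperature, ATP was read by Kinase-Glo Plus luminescence end-point.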
BLM inh – blocks DNA unwinding by human BLM helicase. P54132. recombinant BLM DNA unwinding, fluorescence dequenching. Potency, µM (doses to about 56.1 µM), hits mostly inhibitors. hit rate 0.2% among 350,000. AID 2528; further: nearly all actives have a fitted effect of over 35% in size
GLS inhibitor – glutaminase GLS (human) inhibition; O94925; GLS enzymatic activity, qHTS titration; Potency, µM (titrated, usually from 45.5 µM), actives largely listed as inhibitors; hit rate 0.21% among 410,000; AID 624170
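Read-out is an Amplex red fluorescence increase coupled through glutamate oxidase and HRP, measured before and after 30 min room-temperature incubation. hKGA is in 45 mM KH2PO4 (pH 8.2) with 0.02% Tween-20; glutamine added as 1mM solution.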
RECQ1 inh-1 – blocks DNA unwinding by human RECQ1; P46063; RECQ1 DNA unwinding, red fluorescence kinetic read; hit rate 0.54% among 240,000; Potency, µM (highest dose often 57.3 µM), hits mostly inhibitors; further: nearly all actives have a fitted effect of over 30% in size
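RECQ1T1 50 nM; forked duplex (20 bp + 30-nt ss tails) 200 nM, ATP 2 mM final; pH 8.0, 2 mM MgCl2, 2.5 ug/ml poly(dI-dC); 15 min compound preincubation; discontinuous kinetic read over 2 h at RT.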
APE1 inh – inhibitors of human APE1 endonuclease. recombinant APE1, TAMRA/BHQ-2 abasic DNA cleavage fluorescence. Potency, µM (doses to about 65.8 µM), hits mostly inhibitors. hit rate 0.35% among 350,000. AID 2517; further: nearly all actives have a fitted effect of over 55% in size
Target sequence (P27695 whole entry, looked up): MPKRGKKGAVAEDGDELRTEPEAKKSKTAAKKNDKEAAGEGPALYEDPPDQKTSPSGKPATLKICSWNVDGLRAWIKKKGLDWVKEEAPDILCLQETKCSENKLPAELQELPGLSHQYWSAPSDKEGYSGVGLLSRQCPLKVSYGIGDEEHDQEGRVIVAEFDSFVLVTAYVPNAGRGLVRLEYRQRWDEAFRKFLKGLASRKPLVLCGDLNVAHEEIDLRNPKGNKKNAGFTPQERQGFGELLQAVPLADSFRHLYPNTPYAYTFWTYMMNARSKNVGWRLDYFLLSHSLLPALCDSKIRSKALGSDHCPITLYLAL
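Activity was derived from the fluorescence gain between first and third kinetic reads (60 s intervals, ex 525/em 598 nm) after 50 nM THF-abasic TAMRA/BHQ-2 duplex was added to 0.75 nM APE1 preincubated 15 min with compound.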
RECQ1 conf – confirmation of human RECQ1 helicase inhibitors | shares compounds with RECQ1 inh-1 | RECQ1 helicase DNA unwinding, fluorescence | Potency, µM (highest dose often 229 µM), usual class: inhibitors | hit rate 28% among 610 | AID 2708; further: nearly all actives have a fitted effect of over 45% in size
RECQ1 ADP FP – ADP displacement flagged in RECQ1 inhibitor counter-screen | Potency, µM (series often up to 228 µM), usual class: inhibitors | shares compounds with RECQ1 inh-1 | AID 2711 | ADP fluorescence polarization displacement counterscreen | hit rate 27% among 530; further: nearly all actives have a fitted effect of over 45% in size
RECQ1 inh-2 – RECQ1 helicase inhibition confirmed, round 2; shares compounds with RECQ1 inh-1; recombinant RECQ1 DNA unwinding, red fluorescence; Potency, µM (titrated, usually from 119 µM), actives largely listed as inhibitors; hit rate 15% among 1,100; further: nearly all actives have a fitted effect of over 50% in size
Large screens that a line does not name were inactive (follow-up assays come after a bar, where shown). The call rests on the fitted dose curve; in most records, active means well fitted curve in the direction sought with a large enough effect; inconclusive means small, poorly fitted or top-dose-only effect, or another doubt; inactive means no such curve, though single readings can be large; an effect the other way counts as inactive or inconclusive.

COc1ccccc1Oc1nc2ccccn2c(=O)c1/C=C(\C#N)C(=O)Nc1c(C)n(C)n(-c2ccccc2)c1=O	none | RECQ1 conf inactive | RECQ1 ADP FP inactive
O=C(O)c1ccc(C2NCC(c3ccccc3Cl)c3c2[nH]c2ccccc32)cc1 (configuration not stated)	none
COc1cccc(-n2c(SCc3cc(=O)oc4cc(O)c(O)cc34)nc3ccccc3c2=O)c1	PGK inhibitor inconclusive, BLM inh 10µM, RECQ1 inh-1 25µM, APE1 inh 10µM | RECQ1 inh-2 13µM
CCCN1C(=O)/C(=C/c2ccc(C)o2)SC1=Nc1ccc(OCC)cc1	none
Cc1ccc(CN(CC(=O)N/N=C/c2ccccc2[N+](=O)[O-])S(=O)(=O)c2ccc(C)cc2)cc1	none
COc1ccccc1N1C(=O)[C@@H]2[C@H](C1=O)[C@H](C(=O)c1ccc(OC(C)=O)cc1)N1N=CC=C[C@@H]21	TDP1 block inconclusive
N#CC1=C(N)n2c(s/c(=C\c3ccco3)c2=O)=C(C#N)C1c1ccco1 (configuration not stated)	TDP1 block inconclusive, PGK inhibitor inconclusive, GLS inhibitor 11.2µM, RECQ1 inh-1 8.91µM, APE1 inh 7.08µM | RECQ1 inh-2 inactive
CN(Cc1ccccc1)C(=O)CCNS(=O)(=O)c1ccc2c(c1)oc(=O)n2C	RECQ1 inh-1 35µM, APE1 inh inconclusive | RECQ1 inh-2 inconclusive
CC(C)c1onc(-c2c(Cl)cccc2Cl)c1COc1ccc(/C=C/c2cccc(C(=O)O)c2)c(Cl)c1	BLM inh 31.6µM, RECQ1 inh-1 31.6µM (no result: PGK inhibitor, GLS inhibitor) | RECQ1 inh-2 35.5µM
COc1ccc(-c2nn(-c3ccccc3)cc2/C=C/C(=O)O)cc1[N+](=O)[O-]	RECQ1 inh-1 inconclusive | RECQ1 inh-2 inactive
CC(C)n1c(=S)[nH]c2scc(-c3cccs3)c2c1=O	RECQ1 inh-1 28.2µM, APE1 inh inconclusive | RECQ1 inh-2 inconclusive
CC[C@H](C)[C@H](NC(=O)[C@H](Cc1ccc(O)cc1)NC(=O)[C@@H]1CCCN1C(=O)[C@@H](N)CCCN=C(N)N)C(=O)N[C@@H](CC(C)C)C(=O)O	none (no result: PGK inhibitor, GLS inhibitor)
Cc1c(C(=O)Nc2ccc(F)cc2)cn2c(nc3ccccc32)c1C#N	none (no result: TDP1 block)
C[C@H](C(=O)O)c1ccc2cc(O)ccc2c1	none (no result: PGK inhibitor, GLS inhibitor)
O=C(O)/C(=C\c1ccccc1Cl)c1ccc(S(=O)(=O)N2CCCCC2)s1	none | RECQ1 conf 126µM | RECQ1 ADP FP inactive
Cn1c(N)c(C(=O)COC(=O)CSc2ccc(Cl)cc2)c(=O)n(C)c1=O	none
COc1ccc(-n2c(N)c(C(=O)NCC3CCCO3)c3nc4ccccc4nc32)c(OC)c1 (configuration not stated)	RECQ1 inh-1 inconclusive, APE1 inh inconclusive | RECQ1 inh-2 inactive
Cc1cnc(CNc2ncnc3ccc(-c4ccc5c(c4)OCO5)cc23)cn1	RECQ1 inh-1 20µM (no result: TDP1 block, PGK inhibitor, GLS inhibitor) | RECQ1 inh-2 inconclusive
CC1CCC2(CC1)NC(=O)N(CC(=O)Nc1sc3c(c1C(N)=O)CCC3)C2=O (configuration not stated)	TDP1 block inconclusive, BLM inh inconclusive, GLS inhibitor inconclusive, RECQ1 inh-1 32µM, APE1 inh inconclusive | RECQ1 inh-2 inconclusive
CCCCCCCCN=C(N)c1ccc(C(=O)OCC2CCCCC2)cc1	none (no result: PGK inhibitor, GLS inhibitor)
CCc1cc2c(=O)c(-c3ccc4c(c3)OCCO4)coc2c(CN2CCCCC2C)c1O (configuration not stated)	RECQ1 inh-1 inconclusive | RECQ1 inh-2 inactive
Cc1cc(Cn2cnc3c(cnn3C(C)(C)C)c2=O)ccc1F	none (no result: TDP1 block, PGK inhibitor, BLM inh, GLS inhibitor, RECQ1 inh-1)
COC(=O)c1c(C)cc(O)cc1O	none
O=C1CC[C@@H](C(=O)N[C@@H](Cc2cnc[nH]2)C(=O)N[C@@H](Cc2c[nH]c3ccccc23)C(=O)N[C@@H](CO)C(=O)N[C@@H](Cc2ccc(O)cc2)C(=O)O)N1	none (no result: PGK inhibitor, GLS inhibitor)
COc1ccc(C2=Nn3c(nnc3-c3ccccc3OC)SC2)c(OC)c1	none (no result: PGK inhibitor, GLS inhibitor)
CCOC(=O)Cc1ccc(-c2ccccc2)cc1	none (no result: PGK inhibitor, RECQ1 inh-1, APE1 inh)
CCOC(=O)c1c(-n2cnnn2)sc2c1CCCC2	none
CCOC(=O)c1nn(-c2ccc(OC)cc2)c(=O)c2c(NC(=O)Cc3ccccc3)scc12	none (no result: PGK inhibitor, BLM inh, GLS inhibitor, RECQ1 inh-1, APE1 inh)
CC(=O)O[C@@H]1[C@@H](O)CN[C@@H]1Cc1ccccc1	none (no result: PGK inhibitor, GLS inhibitor)
Cc1cc(=O)c2c(O)c3c(O)cc(=O)c4c3c3c(cc(O)c1c23)C(C)(C)C=4O	BLM inh 7.1µM, RECQ1 inh-1 1.8µM (no result: PGK inhibitor) | RECQ1 conf active | RECQ1 ADP FP 0.32µM | RECQ1 inh-2 inactive
CC/C(O)=N/S(=O)(=O)c1ccc(-c2c(-c3ccccc3)noc2C)cc1	none (no result: TDP1 block, PGK inhibitor, BLM inh, RECQ1 inh-1, APE1 inh)
CC(=O)Oc1ccc(C(=O)Nc2cccc(C(=O)c3cccc(NC(=O)c4ccc(OC(C)=O)cc4)c3)c2)cc1	GLS inhibitor inconclusive, RECQ1 inh-1 14.1µM (no result: TDP1 block) | RECQ1 inh-2 inconclusive
CCN(CC)CCOc1c(Br)ccc2c1sc1nc3n(c(=O)c12)CCC3	RECQ1 inh-1 inconclusive (no result: TDP1 block) | RECQ1 inh-2 inactive
Cc1csc(CNc2ncnc3ccc(-c4ccc5c(c4)OCO5)cc23)n1	none (no result: PGK inhibitor, BLM inh, GLS inhibitor, RECQ1 inh-1, APE1 inh)
Cc1cc(-c2csc(NC(=O)c3ccc(=O)n(C)n3)n2)c(C)n1CC1CCCO1 (configuration not stated)	TDP1 block 50µM, BLM inh inconclusive, RECQ1 inh-1 inconclusive | RECQ1 inh-2 inactive
Cc1noc(C)c1-c1ccc2ncnc(NCc3cccn3C)c2c1	APE1 inh inconclusive (no result: PGK inhibitor, GLS inhibitor)
Cc1ccccc1-n1c(SC/C(O)=C(\C#N)c2nc3ccccc3[nH]2)nnc1-c1ccncc1	none
O=C(CSc1nnc2ccccn12)N1CCc2ccccc2C1	none
COC(=O)Nc1ccc(S(=O)(=O)N2CCCC(C(=O)N3CCOCC3)C2)cc1 (configuration not stated)	none (no result: TDP1 block)
COC(=O)C1=C(C(=O)OC)[C@@H]2N(Cc3ccccc3)c3ccccc3[C@@]23C[C@@H](C(=O)OC)N=C3N1	RECQ1 inh-1 inconclusive | RECQ1 inh-2 inactive
